The results in this text go back to PubChem BioAssay (EPA / NIEHS).

In general, AC50 refers to the concentration at which the activity in the assay is half-maximal.

Inconclusive results are not listed. The source made the active and inactive calls. The calls were made as follows, unless noted: active = hit-call score of the fitted dose curve at least 0.9, where 1 is the maximum; inactive = score below 0.9.

Assay [1] has as its target Paired box protein Pax-6 (Homo sapiens) (UniProt P26367). Briefly: ATG_Pax6_CIS: Attagene CIS-FACTORIAL HepG2 Assay for human Paired Box 6 (PAX6) (AID 2282956). To be noted: HepG2 CIS-FACTORIAL PAX6 reporter transcription, RNA readout; actives raise or lower the signal. The method in brief: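 Read-out is reporter transcript level, measured by RT-PCR with fluorescent primer extension and capillary electrophoresis after 24 h dosing of transfected HepG2 cells. Activity in either direction fitted relative to DMSO control.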

Assay [2] is described as follows: ATG_PXRE_CIS: Attagene CIS-FACTORIAL HepG2 Assay for human Pregnane X Receptor Element (PXRE) (AID 2282957). To be noted: HepG2 Attagene CIS-FACTORIAL PXRE reporter, mRNA; actives raise or lower the signal. The method in brief:
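Fluorescent capillary electrophoresis of amplified reporter cDNA gave the signal, collected 24 h after dosing HepG2 cells that held transfected cis-element reporter constructs.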

A short description of assay [3]: ATG_PPRE_CIS: Attagene CIS-FACTORIAL HepG2 Assay for human Peroxisome Proliferator-activated Response Element (PPRE) (AID 2282958). As to conditions: HepG2 PPRE cis-element reporter, Attagene transcription factor profiling; actives raise or lower the signal. In short, it runs like this:
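Transcript-level reporter induction in transfected HepG2 cells after 24 h chemical exposure, quantified by fluorescence from RT-PCR products separated by capillary electrophoresis.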

The nature of assay [4]: ATG_RORE_CIS: Attagene CIS-FACTORIAL HepG2 Assay for human RAR-related Orphan Receptor Element (RORE) (AID 2282959). As to conditions: HepG2 Attagene cis-factorial RORE reporter, mRNA; actives raise or lower the signal. In short, it runs like this:
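Multiplexed reporter assay measuring mRNA induction from a cis promoter element in transiently transfected HepG2 cells after 24 h treatment. Detection via RT-PCR and capillary electrophoresis fluorescence; DMSO serves as baseline.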

The nature of assay [5]: ATG_Sox_CIS: Attagene CIS-FACTORIAL HepG2 Assay for human SRY-box transcription factor (SOX) (AID 2282960). As to conditions: HepG2 Attagene cis-factorial SOX reporter, mRNA; actives raise or lower the signal. The method in brief: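 Cells were transfected with reporter constructs under cis-regulatory promoters, then exposed to chemicals for 24 h. Reporter transcripts were quantified by fluorescence after RT-PCR and capillary electrophoresis; activity was fitted in both directions against DMSO.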

The target of assay [6] is Transcription factor Sp1 (Homo sapiens) (UniProt P08047). Briefly: ATG_Sp1_CIS: Attagene CIS-FACTORIAL HepG2 Assay for human Specificity Protein 1 (Sp1) (AID 2282961). As to conditions: HepG2 Sp1 cis-reporter transcription, actives raise or lower the signal. In short, it runs like this:
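Measures mRNA induction of an Sp1-linked reporter in HepG2 cells 24 h post-dosing. Multiplexed reporters read by RT-PCR and capillary electrophoresis; DMSO serves as negative control and baseline.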

Assay [7] in a line: ATG_SREBP_CIS: Attagene CIS-FACTORIAL HepG2 Assay for human Sterol Regulatory Element Binding (SREBP) (AID 2282962). To be noted: HepG2 Attagene cis-factorial SREBP reporter, mRNA; actives raise or lower the signal. In short, it runs like this: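 Endogenous SREBP activity read as cis-element-driven reporter transcript in transiently transfected HepG2, 24 h post-dosing; quantified via RT-PCR plus capillary electrophoresis of fluorescent fragments. Gain or loss of signal fitted relative to DMSO baseline.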

The target of assay [8] is Signal transducer and activator of transcription 3 (Homo sapiens) (UniProt P40763). Briefly: ATG_STAT3_CIS: Attagene CIS-FACTORIAL HepG2 Assay for human Signal Transducer and Activator of Transcription 3 (STAT3) (AID 2282963). As to conditions: HepG2, Attagene cis-factorial STAT3 reporter transcription; actives raise or lower the signal. In short, it runs like this:
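Readout: fluorescent reporter mRNA fragments resolved by capillary electrophoresis. Setup: HepG2 transfected with MRTUs reporting endogenous transcription-factor activity, dosed 24 h. Gain or loss of signal fitted bidirectionally against DMSO control.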

The nature of assay [9]: ATG_TA_CIS: Attagene CIS-FACTORIAL HepG2 Assay for human TA Basal Promoter (AID 2282964). To be noted: HepG2 Attagene CIS-factorial TA basal promoter reporter; actives raise or lower the signal. In short, it runs like this:
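Transfected HepG2, 24 h compound exposure; RNA → RT-PCR → FAM primer extension → HpaI cut → CE fluorescence. Gain/loss-of-signal fitted against DMSO negative control. Background-control readout.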

The nature of assay [10]: ATG_TCF_b_cat_CIS: Attagene CIS-FACTORIAL HepG2 Assay for human T-Cell-Factor with beta-catenin (TCF/b-cat) (AID 2282965). To be noted: HepG2 TCF/beta-catenin cis-reporter transcription, actives raise or lower the signal. The method in brief:
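HepG2, transient MRTU transfection, cis-element-driven reporters (endogenous TFs). 24 h compound exposure. Readout: reporter mRNA by RT-PCR + 6-FAM primer extension, HpaI digest, capillary electrophoresis. Gain/loss fit vs DMSO baseline.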

Assay [11] can be described thus: ATG_TAL_CIS: Attagene CIS-FACTORIAL HepG2 Assay for human TAL Basal Promoter (AID 2282966).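 Also: background control endpoint measuring basal TAL promoter reporter mRNA not a specific factor.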 As to conditions: HepG2 Attagene cis-factorial TAL promoter reporter; actives raise or lower the signal. In short, it runs like this:
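Transiently transfected HepG2 (cis-regulated reporter units), 24 h treatment, mRNA read by fluorescent CE after RT-PCR; bidirectional fit, DMSO baseline.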

The nature of assay [12]: ATG_TGFb_CIS: Attagene CIS-FACTORIAL HepG2 Assay for human Transforming Growth Factor (TGF) (AID 2282967). As to conditions: HepG2 Attagene CIS TGFb reporter, mRNA transcription; actives raise or lower the signal. The method in brief:
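Readout: fluorescently labeled reporter cDNA fragments resolved by capillary electrophoresis after RT-PCR. Transfected HepG2 cells dosed for 24 h; endogenous TF activity at TGFB1-linked cis element; gain or loss fitted relative to DMSO.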

The target of assay [13] is Estrogen receptor (Homo sapiens) (UniProt P03372). The experiment in a line: ATG_ERa_TRANS: Attagene TRANS-FACTORIAL HepG2 Assay for human Estrogen Receptor alpha (ERa) (AID 2282970; active = hit-call score of the fitted dose curve at least 0.9, where 1 is the maximum). As to conditions: HepG2 Attagene TRANS ERa GAL4 reporter, mRNA. In short, it runs like this:
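One of 30 multiplexed endpoints from a HepG2 TRANS system, this one reports ERa-Gal4-driven reporter mRNA. Transcripts were quantified 24 hours post-dosing by fluorescent RT-PCR and capillary electrophoresis, with activity scored as induction over DMSO.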

Assay [14] deals with X-box-binding protein 1 (Homo sapiens) (UniProt P17861). Briefly: ATG_Xbp1_CIS: Attagene CIS-FACTORIAL HepG2 Assay for human X-box Binding Protein 1 (XBP1) (AID 2282972). As to conditions: HepG2 XBP1 cis-element reporter, Attagene multiplex; actives raise or lower the signal. The method in brief:
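Reporter transcripts were quantified by RT-PCR with fluorescent primer extension and capillary electrophoresis after 24 h chemical exposure. Cells: transiently transfected HepG2 carrying cis-regulated reporter constructs; data fitted bidirectionally relative to DMSO.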

Assay [15] can be described thus: ATG_M_19_TRANS: Attagene TRANS-FACTORIAL HepG2 Assay for M19 Transcription Factor (Internal Marker) (AID 2282974; active = hit-call score of the fitted dose curve at least 0.9, where 1 is the maximum). As to conditions: HepG2 Attagene TRANS-FACTORIAL M19 internal marker reporter. In short, it runs like this:
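After transfection of HepG2 with GAL4-UAS-driven reporter constructs, cells are dosed for 24 h. Total RNA is reverse-transcribed, reporter sequences PCR-amplified and labelled, then HpaI-digested and sized by capillary electrophoresis.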

A short description of assay [16]: ATG_GAL4_TRANS: Attagene TRANS-FACTORIAL HepG2 Assay for GAL4 (Internal Marker) (AID 2282976; active = hit-call score of the fitted dose curve at least 0.9, where 1 is the maximum). To be noted: HepG2 Attagene TRANS GAL4 internal marker reporter. In short, it runs like this:
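HepG2 cells transiently transfected with multiplexed GAL4-UAS reporter constructs were dosed for 24 h. Reporter mRNA was measured by RT-PCR, 6-FAM primer extension, HpaI digestion and capillary electrophoresis, and gain of signal was fitted relative to DMSO.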

Assay [17] concerns the target Estrogen-related receptor gamma (Homo sapiens) (UniProt P62508). Briefly: ATG_ERRg_TRANS: Attagene TRANS-FACTORIAL HepG2 Assay for human Estrogen-Related Receptor gamma (ERRg) (AID 2282977; active = hit-call score of the fitted dose curve at least 0.9, where 1 is the maximum;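 also: hits increase reporter signal over DMSO so potencies reflect activators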). To be noted: HepG2 Attagene TRANS reporter, ERRg transactivation. The method in brief:
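Exogenous NR-Gal4 chimera activity was assessed in HepG2 cells bearing transfected GAL4-UAS reporters. After 24 h dosing, total RNA underwent RT-PCR, fluorescent primer extension and HpaI digestion before capillary electrophoresis, with gain of signal scored against DMSO.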

Assay [18] addresses Nuclear receptor subfamily 1 group I member 3 (Homo sapiens) (UniProt Q14994). The experiment in a line: ATG_CAR_TRANS: Attagene TRANS-FACTORIAL HepG2 Assay for human Constitutive Androstane Receptor (CAR) (AID 2282969; active = hit-call score of the fitted dose curve at least 0.9, where 1 is the maximum;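 also: activators raise reporter mRNA above DMSO so AC50 marks induction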). To be noted: HepG2 Attagene TRANS-FACTORIAL CAR reporter. The method in brief:
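Transiently transfected HepG2, multiplex TRANS reporters (CAR-Gal4 chimera driving GAL4-UAS reporter). 24 h dosing. Readout: reporter transcript by RT-PCR + capillary electrophoresis, fluorescence intensity; positive direction vs DMSO.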

A short description of assay [19]: ATG_VDRE_CIS: Attagene CIS-FACTORIAL HepG2 Assay for human Vitamin D Receptor Element (VDRE) (AID 2282968). To be noted: HepG2 VDRE cis-reporter transcription, actives raise or lower the signal. The method in brief:
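Transient MRTU transfection of HepG2, 24 h compound exposure. Readout: reporter transcripts via RT-PCR and capillary electrophoresis, fluorescence. Bidirectional fit vs DMSO.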

Sequence of X-box-binding protein 1 (Homo sapiens) (P17861 whole entry, looked up): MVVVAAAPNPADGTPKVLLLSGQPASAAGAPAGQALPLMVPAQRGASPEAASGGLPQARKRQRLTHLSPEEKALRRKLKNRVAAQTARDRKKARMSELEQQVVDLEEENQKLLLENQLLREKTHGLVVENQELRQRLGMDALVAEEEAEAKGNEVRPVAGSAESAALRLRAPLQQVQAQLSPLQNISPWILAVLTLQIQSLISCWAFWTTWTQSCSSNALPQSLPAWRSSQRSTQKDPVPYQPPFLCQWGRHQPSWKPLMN
Sequence of Signal transducer and activator of transcription 3 (Homo sapiens) (P40763 whole entry, looked up, the tested form may be a part): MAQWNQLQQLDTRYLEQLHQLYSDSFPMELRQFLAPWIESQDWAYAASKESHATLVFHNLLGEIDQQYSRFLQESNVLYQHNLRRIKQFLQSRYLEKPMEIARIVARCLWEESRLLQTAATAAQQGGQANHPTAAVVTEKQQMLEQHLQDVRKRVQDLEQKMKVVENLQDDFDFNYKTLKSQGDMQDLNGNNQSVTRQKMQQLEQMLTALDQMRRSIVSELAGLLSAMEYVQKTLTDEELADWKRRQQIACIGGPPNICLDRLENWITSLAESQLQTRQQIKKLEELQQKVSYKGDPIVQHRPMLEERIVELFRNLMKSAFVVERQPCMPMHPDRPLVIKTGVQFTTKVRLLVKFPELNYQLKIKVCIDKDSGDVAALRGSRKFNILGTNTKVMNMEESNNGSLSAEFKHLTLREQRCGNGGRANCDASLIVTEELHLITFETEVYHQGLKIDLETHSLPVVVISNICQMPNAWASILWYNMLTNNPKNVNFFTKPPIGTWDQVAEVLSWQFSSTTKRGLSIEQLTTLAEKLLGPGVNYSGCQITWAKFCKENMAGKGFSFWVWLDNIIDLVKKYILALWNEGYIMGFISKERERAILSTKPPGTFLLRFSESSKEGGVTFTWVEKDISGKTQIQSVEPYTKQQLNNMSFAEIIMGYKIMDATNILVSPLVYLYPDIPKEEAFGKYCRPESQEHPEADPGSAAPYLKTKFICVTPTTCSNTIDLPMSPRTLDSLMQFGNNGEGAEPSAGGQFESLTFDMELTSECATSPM
Sequence of Transcription factor Sp1 (Homo sapiens) (P08047 whole entry, looked up): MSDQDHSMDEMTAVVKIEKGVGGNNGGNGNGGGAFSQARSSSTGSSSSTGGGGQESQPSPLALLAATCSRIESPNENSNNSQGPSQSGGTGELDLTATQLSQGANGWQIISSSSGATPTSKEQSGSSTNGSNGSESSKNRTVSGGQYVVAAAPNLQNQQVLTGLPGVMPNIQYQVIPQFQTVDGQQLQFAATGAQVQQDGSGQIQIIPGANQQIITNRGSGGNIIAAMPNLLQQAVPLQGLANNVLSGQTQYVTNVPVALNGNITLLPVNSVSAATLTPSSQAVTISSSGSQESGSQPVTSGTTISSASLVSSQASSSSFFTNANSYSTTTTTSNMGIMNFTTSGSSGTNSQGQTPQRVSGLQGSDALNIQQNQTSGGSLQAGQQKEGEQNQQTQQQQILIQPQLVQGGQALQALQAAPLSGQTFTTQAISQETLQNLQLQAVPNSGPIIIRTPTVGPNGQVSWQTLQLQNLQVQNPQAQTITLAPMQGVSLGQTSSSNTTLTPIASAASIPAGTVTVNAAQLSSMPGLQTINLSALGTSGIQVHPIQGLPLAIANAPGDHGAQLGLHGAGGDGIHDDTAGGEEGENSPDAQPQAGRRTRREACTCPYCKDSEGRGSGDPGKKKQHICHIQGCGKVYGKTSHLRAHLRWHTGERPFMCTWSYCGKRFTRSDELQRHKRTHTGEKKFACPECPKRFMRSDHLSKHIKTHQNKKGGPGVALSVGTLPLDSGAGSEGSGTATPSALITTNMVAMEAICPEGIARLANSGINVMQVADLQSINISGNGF
Sequence of Paired box protein Pax-6 (Homo sapiens) (P26367 whole entry, looked up): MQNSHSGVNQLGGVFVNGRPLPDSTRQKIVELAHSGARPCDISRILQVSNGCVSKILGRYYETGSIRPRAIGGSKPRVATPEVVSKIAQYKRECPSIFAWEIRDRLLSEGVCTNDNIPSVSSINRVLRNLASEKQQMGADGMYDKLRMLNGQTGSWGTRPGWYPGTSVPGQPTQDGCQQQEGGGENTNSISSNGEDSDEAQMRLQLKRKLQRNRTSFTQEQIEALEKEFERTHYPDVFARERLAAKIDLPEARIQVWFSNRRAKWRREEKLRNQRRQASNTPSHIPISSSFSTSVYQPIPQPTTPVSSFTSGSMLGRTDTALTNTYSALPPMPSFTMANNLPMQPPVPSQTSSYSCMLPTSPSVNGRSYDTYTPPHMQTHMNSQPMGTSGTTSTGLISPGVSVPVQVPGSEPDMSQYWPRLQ
Sequence of Estrogen receptor (Homo sapiens) (P03372 whole entry, looked up, the tested form may be a part): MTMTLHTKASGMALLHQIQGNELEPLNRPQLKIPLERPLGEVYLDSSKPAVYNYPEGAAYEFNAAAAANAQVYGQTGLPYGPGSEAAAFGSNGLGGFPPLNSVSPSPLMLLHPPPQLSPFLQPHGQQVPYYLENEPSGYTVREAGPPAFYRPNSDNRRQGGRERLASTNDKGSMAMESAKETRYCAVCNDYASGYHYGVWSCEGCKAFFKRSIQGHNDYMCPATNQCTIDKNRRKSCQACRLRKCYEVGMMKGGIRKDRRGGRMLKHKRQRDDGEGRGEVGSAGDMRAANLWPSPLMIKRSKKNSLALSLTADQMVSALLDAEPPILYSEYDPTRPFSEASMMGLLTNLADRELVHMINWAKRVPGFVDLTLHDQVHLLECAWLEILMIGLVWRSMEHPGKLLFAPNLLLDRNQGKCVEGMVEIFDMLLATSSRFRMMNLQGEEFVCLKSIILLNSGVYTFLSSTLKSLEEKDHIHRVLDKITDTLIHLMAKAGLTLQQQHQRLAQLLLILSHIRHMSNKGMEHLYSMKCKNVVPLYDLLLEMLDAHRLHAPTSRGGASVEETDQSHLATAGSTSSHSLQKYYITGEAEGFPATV
Sequence of Nuclear receptor subfamily 1 group I member 3 (Homo sapiens) (Q14994 whole entry, looked up, the tested form may be a part): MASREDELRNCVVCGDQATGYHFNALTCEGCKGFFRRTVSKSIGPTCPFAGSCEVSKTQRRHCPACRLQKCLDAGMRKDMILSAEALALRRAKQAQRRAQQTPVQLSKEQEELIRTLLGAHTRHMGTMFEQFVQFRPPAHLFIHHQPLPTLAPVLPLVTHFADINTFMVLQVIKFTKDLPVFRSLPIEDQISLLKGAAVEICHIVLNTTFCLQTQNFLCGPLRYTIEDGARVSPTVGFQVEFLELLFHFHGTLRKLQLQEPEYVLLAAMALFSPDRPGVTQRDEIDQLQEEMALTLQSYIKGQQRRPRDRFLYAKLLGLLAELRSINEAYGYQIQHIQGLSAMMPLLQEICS
Sequence of Estrogen-related receptor gamma (Homo sapiens) (P62508 whole entry, looked up, the tested form may be a part): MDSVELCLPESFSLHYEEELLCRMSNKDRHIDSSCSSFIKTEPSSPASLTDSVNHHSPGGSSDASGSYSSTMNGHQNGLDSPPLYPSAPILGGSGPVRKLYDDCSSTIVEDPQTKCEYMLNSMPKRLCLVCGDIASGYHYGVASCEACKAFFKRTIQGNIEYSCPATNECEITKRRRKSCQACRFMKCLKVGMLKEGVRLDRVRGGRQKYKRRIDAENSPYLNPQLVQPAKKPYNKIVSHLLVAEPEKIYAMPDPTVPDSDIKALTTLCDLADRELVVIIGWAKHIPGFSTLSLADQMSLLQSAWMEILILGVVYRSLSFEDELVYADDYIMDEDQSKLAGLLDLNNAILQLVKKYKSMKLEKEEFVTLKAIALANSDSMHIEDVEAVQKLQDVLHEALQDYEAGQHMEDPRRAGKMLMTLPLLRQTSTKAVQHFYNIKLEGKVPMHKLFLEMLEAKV

With `CCCC(=O)c1cc(O)c(O)cc1O`, the molecule was classed as inactive in [1], in [2], in [3], in [4], in assay [5] and in assay [6]. Also, the outcome in assay [7], in assay [8], in [9], in assay [10], in assay [11] and in assay [12] was inactive. Besides, the outcome in assay [13], in assay [14], in [15], in [16] and in assay [17] was inactive.
Turning to `Cc1ccc(C=O)cc1`, the molecule was classed as inactive in assay [1], in [2], in [3], in [4], in assay [5] and in assay [6]. Moreover, the outcome in [7], in assay [8], in assay [9], in [10], in [11] and in assay [12] was inactive. Further, the call in assay [13], in assay [14], in [15] and in assay [16] was inactive.
`O=C(O)c1cccc([N+](=O)[O-])c1`: the molecule was called inactive in assay [1], in [2], in assay [3], in assay [4], in assay [5] and in assay [6]. The result in [7], in assay [8], in [9], in assay [10], in assay [11] and in assay [12] was inactive. The result in assay [14] and in assay [16] was inactive.
Consider `COC(C(=O)O)c1ccccc1` (configuration not stated), for which the outcome in [1], in assay [2], in [3], in [4], in assay [5] and in [6] was inactive. Besides, the molecule was classed as inactive in assay [7], in [8], in [9], in [10], in [11] and in [12]. The call in assay [14] and in [16] was inactive.
For the molecule `CC(C=O)Cc1ccc(C(C)C)cc1` (configuration not stated), the call in assay [1], in assay [3], in assay [4], in [5], in assay [6] and in [7] was inactive. Also, the outcome in [8], in assay [9], in [10], in assay [11], in [12] and in [14] was inactive. Besides, in assay [16], the outcome was inactive. The AC50 in [2] was 24 µM (active).
As to `O=C[C@H](O)[C@H](O)[C@H](O)CO`, the outcome in assay [1], in assay [2], in [3], in assay [4], in assay [5] and in assay [6] was inactive. The molecule was classed as inactive in assay [7], in assay [8], in assay [9], in assay [10], in assay [11] and in [12]. Also, the result in assay [18] and in [16] was inactive.
For the molecule `C=C(C)[C@@H]1CCC2=CC(=O)C[C@@H](C)[C@]2(C)C1`, the molecule was classed as inactive in [1], in [3], in [4], in assay [5], in assay [6] and in assay [7]. In addition, the result in [8], in [9], in assay [10], in [11], in assay [13] and in assay [15] was inactive. In addition, the AC50 was 2.33 µM (active) in assay [2] and 152 µM (active) in assay [12].
For `CC1(C)CCC(C)(C)c2cc(C(=O)Nc3ccc(C(=O)O)cc3)ccc21`, the concentration at half-maximal activity (AC50) in [1] is 85 µM (active); in assay [2], 53.9 µM (active); in assay [3], 43.7 µM (active); in assay [4], 32.7 µM (active); in assay [9] it was 27.7 µM (active); in assay [10], 48.2 µM (active). In addition, the outcome in assay [5], in assay [6], in assay [7], in assay [8], in assay [11] and in [12] was inactive. The outcome in assay [14] was inactive.
Consider `CSc1nnc(C(C)(C)C)c(=O)[nH]1`, for which the outcome in assay [1], in [2], in [3], in assay [4], in assay [5] and in assay [6] was inactive. Besides, the result in assay [7], in assay [8], in assay [9], in assay [10], in assay [11] and in assay [12] was inactive. For the same molecule, the outcome in assay [19], in [14], in [15] and in assay [16] was inactive.
